This is an account of results in the supplement of paper PMC11417369.

± gives the standard deviation of the averaged measurements. In all, about 25,000 sequences were measured (“ln(normalized median fluorescence intensity)”: median about 8.6, highest 2% from about 10 on). The entries come from a sample that favours the highest values as a whole.

In this assay the test system is PfAP2-EXP AP2 domain (GST-tagged). The assay is described as follows: gcPBM binding intensity (ln(normalized median fluorescence intensity)); higher = stronger DNA binding. In a few lines: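 Binding of GST-tagged P. falciparum DNA-binding domains, expressed in E. coli and used at about 25 μg on average, was carried out for 1 h in 1× PBS containing 1% milk, 0.2 mg/ml BSA, 0.5% salmon testes DNA and 0.03% Triton X-100. The target was an Agilent 4 × 180k array of primer-extended double-stranded 36-bp intergenic genomic probes plus negative controls, read with Alexa488 anti-GST antibody at 488 nm. Binding intensity is the highest Masliner-normalised natural-log median intensity across replicate spots of either probe orientation.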
As for “TCTTTATATATATATATATGTGTGAATGTTAAGTAT [XGTACX_negctrl_site135]”, the “gcPBM binding intensity (ln)” value came to 8.74 ± 0.33.
The figure for “TATGTACAAATATGTACACACACACCGATATATATA [CACACA_site4487]” is 8.76 ± 0.18.
Turning to “GCTTAGTTATATAACTGTACTATTTTTATTTATATG [XGTACX_site884]”, the “gcPBM binding intensity (ln)” value worked out at 9.16 ± 0.83.
The figure for “AATACTATTATTATTGCACACTTATTATCCCTCGGA [CACACA_site4262]” is 8.65 ± 0.28.
The figure for “TTTTGTGATCTTACCACCTTTCATAATATTAATAAA [GTGCAC_negctrl_site360]” is 8.61 ± 0.31; for “ATATAAAAAGTGTATCGTACATTTACTTATTTTATA [XGTACX_site6249]” it is 8.46 ± 0.3; for “TATGAACACCCAAATACACACACTCAAAAAAAAAAA [CACACA_site5466]” it is 8.4 ± 0.32.
“TTCAAAATAAAAAATTCACACACATATATATATATA [CACACA_site8653]”: the “gcPBM binding intensity (ln)” value is 10 ± 0.45.
The figure for “CAATATAAAATAAAATGTACTTGTAGTAAAGGGATA [XGTACX_site1452]” is 8.79 ± 0.35; for “TTTATTTTGTAGTGTACACATATATATATATATATA [CACACA_site5843]” it is 10.3 ± 0.36.
The figure for “ATAAAATAAAATAAAAGTACATAAATATATATATAT [XGTACX_site6110]” is 9.83 ± 0.28; for “TATATATATATATAATGTACATAATAATAATACATC [XGTACX_site5587]” it is 9.84 ± 0.26.
Next, “TATAAAATACTGTATCGATGGGGGAGGGCGCAGGGG [TGCATGCA_negctrl_site250]”: 10.3 ± 0.11.
In the case of “AATTGCTCGATATATGCACACAGTTTTGTTATTTTT [CACACA_site8465]”, the “gcPBM binding intensity (ln)” value was found to be 8.94 ± 0.36.
Next, “TTGTATATATATGGAAAAATATATATATATATATAT [GTGCAC_negctrl_site591]”: 10.3 ± 0.29.
As to “CACCCACACCAACACACACACATATATATATATATA [CACACA_site362]”, the “gcPBM binding intensity (ln)” value was 10.4 ± 0.2.
The figure for “AATAAATAGATATATACACACATATATGTGTACATA [CACACA_site7476]” is 8.37 ± 0.29; for “ATAAATAAGATATATACACACATATCTATACATATT [CACACA_site6369]” it is 8.28 ± 0.49.
Next, “AATATATGTTAAAATGGTACACAATTATTATATATT [XGTACX_site6407]”: 8.46 ± 0.4; “ATTATATTATTTTAAAGTACACACATATATTAATAT [XGTACX_site4769]”: 8.63 ± 0.24.
Next, “TATATAATACGAATTTGTACATATTAAATAAATTAT [XGTACX_site93]”: 8.41 ± 0.37; “GATCACTGAATAAAGGCACACATCTGACTAATTTTT [CACACA_site66]”: 8.36 ± 0.39; ATATATATATATATAGTGCAAATATCTTCTTTATAA: 10.3 ± 0.3.
In the case of “TAATAAAAAAAGTGCACACACATAATATATATATAT [CACACA_site3340]”, the “gcPBM binding intensity (ln)” value worked out at 9.74 ± 0.28.
Next, TTGTGTACATATTAAGTGCATATATATATATATATA: 10.4 ± 0.33.
Next, “AAAAATTAACAAAAGGTGCAAACAAATAGTGGTTTT [GTGCAC_site9998]”: 8.865 ± 0.049; “TCAAAAAAGACACACCGTACATACTATTTGGACAGG [XGTACX_site7699]”: 8.51 ± 0.36.
Next, TTCAAAAGATATATCGTGCACATATATATGATGAAA: 9.35 ± 0.62; “AAAAAAAAAATATATATATATATATATATATATATA [GTGCAC_negctrl_site467]”: 9.95 ± 0.53.
As to TAAAATTAATTTCTGTTGCACTTATTATTAATTAAC, the “gcPBM binding intensity (ln)” value came out at 8.84 ± 0.4.
Take “TAAAATGTAATCTGAACACACATATTTTTTTAATAT [CACACA_site1768]”: the “gcPBM binding intensity (ln)” value was 8.12 ± 0.52.
The figure for “AAAAAATGCGACATGTGTACACATATATATATATAT [XGTACX_site1679]” is 10.4 ± 0.11; for “ATAAAAAGGAAACACACACACACACCCATATATATA [CACACA_site904]” it is 8.73 ± 0.44; for “ATAATATAATATATATGTACACATCCTTTTTGTGTA [XGTACX_site2879]” it is 8.62 ± 0.4.
The figure for “AAAAAAAAAACACACACATGCACATCATATTATATA [TGCATGCA_site133]” is 8.72 ± 0.54; for “TATTATTGTTGTTCATGTACACACTATAATAAAAGC [XGTACX_site8957]” it is 8.64 ± 0.4.
On to “ATAATAAAAATATATACATGCATTATTATATATATA [TGCATGCA_site799]”, for which the “gcPBM binding intensity (ln)” value was found to be 8.97 ± 0.16.
The figure for “TCAAAAATGAGTTACACACACACATATATATATATA [CACACA_site2229]” is 10.2 ± 0.47; for “AAACAGAAGACATATACACACATACAAAAAAGTGCA [CACACA_site4699]” it is 8.81 ± 0.33.
Next, “AGGATATGCAGACACACACACATATATATATATATA [CACACA_site2201]”: 10.3 ± 0.41; “AATATATAAATATTGTGTACTTATTTTTTTATATGT [XGTACX_site4377]”: 8.49 ± 0.18.
Turning to “AACAAATACAGACACACACACACACTAATAAAAAAA [CACACA_site8067]”, the “gcPBM binding intensity (ln)” value was found to be 8.66 ± 0.52.
For “GTGAATATTAAAAAATGTACACAATTATATGTATAT [XGTACX_site4834]”, the “gcPBM binding intensity (ln)” value was 8.49 ± 0.28.
Next, “TTTGCAACATATAAAAGTACAAATAATATATTTATT [XGTACX_site890]”: 8.41 ± 0.43; “ATAAAAAAAAATATATGTACATATATAAATTGATAT [XGTACX_site7409]”: 8.73 ± 0.42; “ATATATATATATATATGTACTTATTTATTTATATTA [XGTACX_site4646]”: 10.3 ± 0.39.
